Rows were chosen to be rich in hits. Some 4.3% of all compounds tested hit in one or more screens of this group.
HIF-2a block – inhibitors of HIF-2a; 786-0 RCC cells HIF-2a reporter, luciferase luminescence, overnight; inhibition, % at 18.8 µM; 360,000 compounds, 0.72% hits;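 active means inhibition of the luminescence signal of 40% or more relative to plate controls, in a single-dose primary screen at 18.75 µM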
Peg3 prom inh-1 – inhibitors of Peg3 promoter. inhibition, % at 20 µM. AID 588405. HeLa PEG-Prom luciferase reporter, luminescence, overnight. 360,000 compounds, 1.7% hits;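 active means inhibition of at least 50% at 20 µM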
TRPM1 prom inh – MITF TRPM1 promoter inhibition in SK-MEL-5 cells. 330,000 compounds, 0.83% hits. SK-MEL-5 TRPM1 promoter luciferase, 24 h. AID 488899. inhibition, % at 12.5 µM;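 active means mean inhibition across replicates of 60% or more, whatever share of single replicates reaches that level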
CHOP inh – blocks CHOP induction under ER stress | CHO-K1 CHOP-promoter luciferase, tunicamycin-induced, 15-18 h | inhibition, % at 10 µM | 220,000 compounds, 3.8% hits | AID 2732;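 active means compounds that reduced the stress-induced luciferase reporter signal by more than about 70% of percent inhibition, limit read from the data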;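 further: 0% = tunicamycin plus vehicle and 100% = wells without tunicamycin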
CF NFkB inh – blocks PAF-induced NF-kB reporter in cystic fibrosis cells | KKLEB NF-kB-GFP reporter, GFP fluorescence overnight | inhibition, % at 5 µM | 360,000 compounds, 0.86% hits;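 active means at least 50% inhibition at 5 µM, scaled per plate between neutral and stimulator controls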;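 further: PAF is a Pseudomonas aeruginosa culture filtrate used as stimulus; plate controls were PAF-stimulated DMSO wells for no effect and unstimulated DMSO wells for full effect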
KKLEB cytotox – counter-screen for CF NF-kB inhibitors: cytotoxicity; KKLEB CF airway cells viability, ATPlite luminescence, overnight; stronger effect = lower value; cells stimulated with P. aeruginosa culture filtrate; activity change (cytotoxicity), % at 5 µM; 360,000 compounds, 0.36% hits;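 active means corrected activity change at or below -50% at 5 µM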
Peg3 prom inh-2 – Peg3 promoter inhibition confirmation; shares compounds with Peg3 prom inh-1; HeLa PEG-Prom luciferase reporter, luminescence, overnight; inhibition, % at 20 µM; 1,300 compounds, 84% hits; AID 602417;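 active means at 20 µM dose, 40% or more inhibition averaged across four replicates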
Numbers without * were called inactive; nt = not tested or not shown.

SMILES	HIF-2a block	Peg3 prom inh-1	TRPM1 prom inh	CHOP inh	CF NFkB inh	KKLEB cytotox	Peg3 prom inh-2
COc1ccc(/C=N/NC(=O)c2cc3c(OC)ccc(OC)c3[nH]2)cc1O	-8.2	-2.5	9.1	nt	12.4	-1.6	nt
CC(NC(=O)c1cc2c(s1)CS(=O)(=O)C2)c1ccccc1 (stereo not given)	2.7	0.8	-1.8	nt	14.4	-10.2	nt
CCc1ccc(OCC(=O)O/N=C(\N)c2ccccn2)cc1	-258.1	-344.7	nt	-9.6	18.8	-24.3	nt
COc1ccc(-c2cc(C(=O)N(C)CC(=O)Nc3ccccc3C(F)(F)F)c3ccccc3n2)cc1OC	0.0	44.2	-0.6	nt	-6.7	-14.8	nt
O=C1/C(=C/c2ccccc2)CCc2ccc(Cl)nc21	12.0	76.4*	36.1	nt	-3.7	4.0	10.8
Cc1cc(/C=N/Nc2ncnc(N)c2[N+](=O)[O-])c(C)n1-c1ccccc1	59.4*	92.4*	80.6*	83.0*	-14.5	-50.4*	84.0*
CC(C)CC(N)c1csc(Nc2ccc(C(=O)c3ccccc3)cc2)n1 (stereo not given)	1.9	53.0*	nt	nt	38.8	-22.3	93.7*
C=C(C)Cn1c(SCC(=O)N/N=C/c2c(O)ccc3ccccc23)nc2ccccc2c1=O	19.3	60.9*	19.5	18.6	11.5	-18.1	63.9*
c1ccc(CCCNCCCn2cnc3c(OCc4ccccc4)ncnc32)cc1	-16.5	56.1*	77.9*	nt	0.6	9.7	83.3*
CCCN(CCC)CCCNC(=S)Nc1ccc2nc(N3CCCC3)cc(C)c2c1	21.1	50.9*	49.7	9.2	8.2	-22.9	71.4*
COc1cc2c(oc(=O)c3cc(C)cc(OC)c32)c2c(C3OC(C)C(O)C(C)(O)C3O)ccc(O)c12 (stereo not given)	57.6*	100.5*	65.1*	nt	22.2	9.4	99.0*
O=C(C=Cc1ccccn1)c1ccccc1	-37.7	100.7*	70.2*	nt	36.2	-12.8	86.8*
COc1cccc(Nc2nc(C(N)C3CCCCC3)cs2)n1 (stereo not given)	5.1	95.6*	nt	nt	5.5	-4.6	63.4*
C[C@H]1CN([C@@H](C)CO)C(=O)c2cccc(NC(=O)C3CC3)c2O[C@H]1CN(C)S(=O)(=O)c1ccccc1	10.0	3.9	-4.1	nt	15.2	2.0	nt
Clc1ccc2nc(-c3ccco3)c(Cc3ccccc3)n2c1	7.3	-20.8	nt	nt	37.3	-7.0	nt
CCN(Cc1ccccc1)S(=O)(=O)c1ccc(C(=O)N(CCCN(C)C)c2nc3cc4c(cc3s2)OCO4)cc1	3.1	87.0*	93.1*	nt	-11.2	-0.4	98.7*
COc1ccccc1CN1C(=O)C(C)ON=C1c1ccccc1F (stereo not given)	-3.0	-2.0	nt	nt	-17.4	-2.2	nt
CC(C)CCNC(=O)c1onc(CSc2ccccn2)c1C(=O)NCCC(C)C	6.4	-15.5	-3.1	nt	3.7	-10.3	nt
CCc1nc(Nc2ccc(N3CCN(C(C)=O)CC3)cc2)c2oc3ccccc3c2n1	-59.4	78.7*	-5.7	40.0	-11.2	1.4	67.7*
CCN(CC)c1ccc2nc3ccc(N)cc3[n+](-c3ccccc3)c2c1	1.0	88.9*	93.4*	nt	-17.7	-8.1	72.2*
COc1ccc(CC2(CO)CCN(Cc3cc4ccccc4o3)CC2)cc1	15.4	17.0	6.1	33.0	-11.7	-16.4	nt
CCCCc1cc(=O)oc2cc(OCC(=O)Nc3ccccn3)ccc12	-153.9	-192.7	-69.6	nt	-12.6	-0.2	nt
COc1ccc(/C=N/OCC(=O)N=Nc2c(O)[nH]c3ccc(Br)cc23)cc1OC	3.7	3.9	12.1	24.5	5.1	0.2	nt
Cc1cc(C)n(-c2nc(Nc3ccccc3)nc(-n3nc(C)cc3C)n2)n1	-1.5	15.8	-2.6	5.6	-9.4	13.4	nt
COc1ccc(N2C(=O)c3ccccc3C2=O)cc1	-23.3	-23.2	5.4	-0.5	-32.5	-8.2	nt
SMILES	HIF-2a block	Peg3 prom inh-1	TRPM1 prom inh	CHOP inh	CF NFkB inh	KKLEB cytotox	Peg3 prom inh-2
O=C1O[C@@H](c2ccccc2)C[C@@H](O)[C@H](O)CCCc2ccccc21	-18.2	nt	nt	nt	nt	nt	nt
O=C(Nc1ccnn1C1CCN(Cc2ccc(CO)o2)CC1)c1cccc(F)c1	-2.3	3.0	nt	nt	-7.8	-2.2	nt
COc1ccc(NC(C)C(=O)N/N=C/c2ccccc2OCc2ccc(Br)cc2)cc1 (stereo not given)	-164.1	-185.3	-81.6	28.2	2.2	-17.5	nt
COc1ccc(-c2nc3ccccc3s2)cc1O	40.0	55.1*	45.8	34.8	-9.8	-53.5*	36.7
COc1cccc(CN(C)C(=O)c2cc(-c3cccs3)nc3ccccc23)c1	4.8	60.8*	-11.6	nt	-8.7	-7.4	67.4*
CCCCOc1ccc(C(=O)N/C(=C/C=C/c2ccccc2)C(=O)NCCO)cc1	-3.1	-2.6	6.1	7.9	2.8	2.9	nt
C/C(=N\NC(=O)c1c(C)nc2ccccn12)c1ccc(O)cc1O	4.6	52.0*	50.6	nt	1.0	2.5	59.9*
Cc1ccc(NC(=S)NC(=O)c2ccc(F)cc2)cc1S(=O)(=O)Nc1ccccc1Cl	11.4	55.2*	17.4	-6.5	0.7	-14.7	57.8*
CC(C)N1CCc2c(sc(NC(=O)c3cc4cc([N+](=O)[O-])ccc4s3)c2C(N)=O)C1	4.6	96.8*	nt	77.9*	-38.6	-1.6	97.9*
CN(Cc1c(C(=O)N/N=C/c2c(F)cccc2Cl)nnn1-c1nonc1N)C1CCCCC1	4.8	8.3	nt	nt	11.1	-3.2	nt
CC(C)c1ccc(NC(=O)C(c2ccc3c(c2)OCO3)N2CCCCC2)cc1 (stereo not given)	-47.6	5.2	nt	42.0	4.9	0.6	nt
COC(=O)Oc1nsnc1N1CCOCC1	14.4	2.1	7.1	5.6	2.7	9.5	nt
CCCC(=O)OCCNc1cc(SCc2ccco2)c2nonc2c1[N+](=O)[O-]	6.9	-6.0	-0.7	12.7	7.6	-0.3	nt
COc1ccc(-c2cc(-c3ccccc3)nc3ncnn23)cc1	-10.3	2.5	nt	28.6	1.0	-11.5	nt
COc1cc(/C=C/c2ccc3cccc(O)c3n2)ccc1O	-295.5	102.5*	24.9	nt	-40.2	0.9	57.1*
Cc1ccccc1NC(=O)Nc1nc(C(N)Cc2ccccc2)cs1 (stereo not given)	-8.1	72.7*	nt	nt	7.8	-10.8	41.9*
COc1ccc(C)cc1Nc1n[n+](-c2ccccc2)c(-c2ccc(N(C)C)cc2)s1	-32.3	61.6*	33.5	nt	23.1	3.6	50.0*
CCOC(=O)[C@]12CCCC=C1N(CCC1=CCCCC1)C(=O)[C@H](CC(=O)NCc1ccccc1)C2	1.7	nt	nt	nt	nt	nt	nt
O=C1C(Cl)=C(N2CCN(Cc3ccccc3)CC2)C(=O)N1c1ccccc1	9.4	-0.6	-0.5	54.0	-16.2	11.3	nt
O=c1oc2ccccc2cc1-c1cn2ccccc2n1	65.9*	78.5*	81.3*	94.8*	27.0	-78.0*	64.5*
